Test results published in PubChem BioAssay AID1159580 (chemical genetic matrix, 2015).
The whole screen tested about 5,500 compounds, of which about 2,000 (36%) were called active. Not shown: some 18% with an inconclusive outcome. No stated cut-off is given here; in the data, active means normalized growth mostly below about 0.91 (no sharp cut-off); inconclusive means no clear call, values can overlap the other calls; inactive means mostly above about 0.92. The list shows a part of the results.

Test: chemical genetic growth profiling, strain panel (AID 1159580);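 further: tested at 20 µM; growth read once vehicle control cultures reached saturation at 30 °C; 1 = growth at the plate median or of vehicle wells; lower values mean less growth of the strain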
Details: growth OD

Measured: normalized growth

CN(Cc1cc(Br)cc(Br)c1N)C1CCCCC1
inactive: S. cerevisiae deletion strains, locus YKL009W, strain mrt4, hits give low values 1.01 | S. cerevisiae deletion strains, locus YKL068W, hits give low values 1.01 | S. cerevisiae deletion strains, locus YKL085W, strain MDH1 (second series), hits give low values 1.01 | S. cerevisiae deletion strains, locus YKL085W, strain MDH1, hits give low values 1.01 | S. cerevisiae deletion strains, locus YKL160W, strain elf1, hits give low values 1 | S. cerevisiae deletion strains, locus YKL190W, strain CNB1, hits give low values 1.02 | S. cerevisiae deletion strains, locus YKR001C, strain vps1, hits give low values 0.994 | S. cerevisiae deletion strains, locus YKR026C, strain gcn3, hits give low values 1.04 | S. cerevisiae deletion strains, locus YKR091W, strain srl3, hits give low values 1.03 | S. cerevisiae deletion strains, locus YLL001W, strain dnm1, hits give low values 1.03 | S. cerevisiae deletion strains, locus YLL026W, hits give low values 1.03 | S. cerevisiae deletion strains, locus YLL041C, strain sdh2, hits give low values 1.05 | S. cerevisiae deletion strains, locus YLR027C, strain aat2, hits give low values 1.01 | S. cerevisiae deletion strains, locus YLR039C, strain RIC1, hits give low values 1.08 | S. cerevisiae deletion strains, locus YLR058C, strain SHM2, hits give low values 1.01 | S. cerevisiae deletion strains, locus YLR102C, strain apc9, hits give low values 1.02 | S. cerevisiae deletion strains, locus YLR113W, strain HOG1, hits give low values 0.947 | S. cerevisiae deletion strains, locus YLR221C, strain rsa3, hits give low values 0.997 | S. cerevisiae deletion strains, locus YLR258W, strain gsy2, hits give low values 1.03 | S. cerevisiae deletion strains, locus YLR262C, strain YPT6 (second series), hits give low values 0.982 | S. cerevisiae deletion strains, locus YLR262C, strain YPT6, hits give low values 1.08 | S. cerevisiae deletion strains, locus YLR268W, strain sec22, hits give low values 1.01 | S. cerevisiae deletion strains, locus YLR320W, strain mms22, hits give low values 0.984 | S. cerevisiae deletion strains, locus YLR330W, strain CHS5, hits give low values 1.02 | S. cerevisiae deletion strains, locus YLR342W, strain FKS1 (second series), hits give low values 1 | S. cerevisiae deletion strains, locus YLR342W, strain FKS1, hits give low values 1.02 | S. cerevisiae deletion strains, locus YLR357W, strain rsc2, hits give low values 1.06 | S. cerevisiae deletion strains, locus YLR370C, strain arc18, hits give low values 1.04 | S. cerevisiae deletion strains, locus YLR371W, strain rom2, hits give low values 1.02 | S. cerevisiae deletion strains, locus YLR384C, strain iki3, hits give low values 1.04 | S. cerevisiae deletion strains, locus YLR418C, strain cdc73, hits give low values 1.02 | S. cerevisiae deletion strains, locus YML016C, strain PPZ1, hits give low values 1.01 | S. cerevisiae deletion strains, locus YML032C, strain rad52, hits give low values 0.986 | S. cerevisiae deletion strains, locus YML120C, strain ndi1, hits give low values 1.04 | S. cerevisiae deletion strains, locus YML124C, strain tub3, hits give low values 1.03 | S. cerevisiae deletion strains, locus YMR058W, strain fet3, hits give low values 0.995 | S. cerevisiae deletion strains, locus YMR078C, strain ctf18, hits give low values 1.04 | S. cerevisiae deletion strains, locus YMR125W, strain sto1, hits give low values 1.06 | S. cerevisiae deletion strains, locus YMR129W, hits give low values 1.04 | S. cerevisiae deletion strains, locus YMR205C, strain PFK2, hits give low values 1.04 | S. cerevisiae deletion strains, locus YMR223W, strain ubp8, hits give low values 1 | S. cerevisiae deletion strains, locus YMR231W, strain pep5, hits give low values 1.04 | S. cerevisiae deletion strains, locus YMR307W, strain GAS1, hits give low values 1.17 | S. cerevisiae deletion strains, locus YNL067W, strain RPL9B, hits give low values 0.966 | S. cerevisiae deletion strains, locus YNL071W, strain lat1, hits give low values 1.04 | S. cerevisiae deletion strains, locus YNL183C, strain NPR1, hits give low values 0.838 | S. cerevisiae deletion strains, locus YNL209W, strain ssb2, hits give low values 1.03 | S. cerevisiae deletion strains, locus YNL233W, strain BNI4, hits give low values 1.01 | S. cerevisiae deletion strains, locus YNL248C, strain rpa49, hits give low values 1.04 | S. cerevisiae deletion strains, locus YNL250W, strain rad50, hits give low values 1.05 | S. cerevisiae deletion strains, locus YNL271C, strain bni1, hits give low values 1.02 | S. cerevisiae deletion strains, locus YNL298W, strain CLA4, hits give low values 1.03 | S. cerevisiae deletion strains, locus YNL307C, strain MCK1, hits give low values 1.01 | S. cerevisiae deletion strains, locus YNL322C, strain KRE1 (second series), hits give low values 1.06 | S. cerevisiae deletion strains, locus YNL322C, strain KRE1, hits give low values 1.02 | S. cerevisiae deletion strains, locus YNR049C, strain mso1, hits give low values 1.02 | S. cerevisiae deletion strains, locus YNR052C, strain pop2, hits give low values 1.01 | S. cerevisiae deletion strains, locus YOL006C, strain TOP1, hits give low values 0.804 | S. cerevisiae deletion strains, locus YOL012C, strain htz1 2.06 | S. cerevisiae deletion strains, locus YOL147C, strain pex11, hits give low values 1.03 | S. cerevisiae deletion strains, locus YOR001W, strain rrp6, hits give low values 1.01 | S. cerevisiae deletion strains, locus YOR061W, strain CKA2, hits give low values 1.01 | S. cerevisiae deletion strains, locus YOR069W, strain VPS5, hits give low values 1.02 | S. cerevisiae deletion strains, locus YOR070C, strain gyp1, hits give low values 1.03 | S. cerevisiae deletion strains, locus YOR080W, strain dia2, hits give low values 1.07 | S. cerevisiae deletion strains, locus YOR083W, strain WHI5, hits give low values 0.988 | S. cerevisiae deletion strains, locus YOR106W, strain vam3, hits give low values 1.01 | S. cerevisiae deletion strains, locus YOR136W, strain idh2, hits give low values 1.01 | S. cerevisiae deletion strains, locus YOR144C, strain elg1, hits give low values 1.02 | S. cerevisiae deletion strains, locus YOR184W, strain ser1, hits give low values 0.935 | S. cerevisiae deletion strains, locus YOR265W, strain rbl2, hits give low values 1.05 | S. cerevisiae deletion strains, locus YOR270C, strain vph1, hits give low values 0.811 | S. cerevisiae deletion strains, locus YOR290C, strain snf2, hits give low values 1 | S. cerevisiae deletion strains, locus YOR316C, strain cot1, hits give low values 1.02 | S. cerevisiae deletion strains, locus YPL051W, strain arl3, hits give low values 0.983 | S. cerevisiae deletion strains, locus YPL078C, strain atp4, hits give low values 1.01 | S. cerevisiae deletion strains, locus YPL106C, strain sse1, hits give low values 1 | S. cerevisiae deletion strains, locus YPL240C, strain hsp82, hits give low values 1.02 | S. cerevisiae deletion strains, locus YPL241C, strain CIN2, hits give low values 1.01 | S. cerevisiae deletion strains, locus YPL256C, strain CLN2, hits give low values 0.944 | S. cerevisiae deletion strains, locus YPR119W, strain clb2, hits give low values 1.01 | S. cerevisiae deletion strains, locus YPR141C, strain kar3, hits give low values 1.02 | S. cerevisiae deletion strains, locus YPR163C, strain tif3, hits give low values 1.03 | S. cerevisiae deletion strains, locus YPR167C, strain met16, hits give low values 1.01 | S. cerevisiae deletion strains, strain wtn01, hits give low values 0.995 | S. cerevisiae strains, strain wild type, hits give low values 1.01
active: S. cerevisiae deletion strains, locus YOR231W, strain MKK1, hits give low values 0.841
